Assay results reported in PubChem BioAssay AID1903 (Southern Research Specialized Biocontainment Screening …, 2009).
Screen size: about 310,000 compounds; about 1,200 (0.39%) were called active. The rule behind the calls is not given here. Only a sample is shown. Entries with a potency or affinity are not part of this list.

Target: Large T antigen (Simian virus 40) (UniProt P03070)
Assay: TAg ATPase/helicase activity blockers – biochemical (AID 1903)
Conditions: SV40 large T antigen ATPase/helicase inhibition assay; at 20 µM; active compounds read high

Large T antigen (Simian virus 40), sequence (P03070 whole entry, looked up): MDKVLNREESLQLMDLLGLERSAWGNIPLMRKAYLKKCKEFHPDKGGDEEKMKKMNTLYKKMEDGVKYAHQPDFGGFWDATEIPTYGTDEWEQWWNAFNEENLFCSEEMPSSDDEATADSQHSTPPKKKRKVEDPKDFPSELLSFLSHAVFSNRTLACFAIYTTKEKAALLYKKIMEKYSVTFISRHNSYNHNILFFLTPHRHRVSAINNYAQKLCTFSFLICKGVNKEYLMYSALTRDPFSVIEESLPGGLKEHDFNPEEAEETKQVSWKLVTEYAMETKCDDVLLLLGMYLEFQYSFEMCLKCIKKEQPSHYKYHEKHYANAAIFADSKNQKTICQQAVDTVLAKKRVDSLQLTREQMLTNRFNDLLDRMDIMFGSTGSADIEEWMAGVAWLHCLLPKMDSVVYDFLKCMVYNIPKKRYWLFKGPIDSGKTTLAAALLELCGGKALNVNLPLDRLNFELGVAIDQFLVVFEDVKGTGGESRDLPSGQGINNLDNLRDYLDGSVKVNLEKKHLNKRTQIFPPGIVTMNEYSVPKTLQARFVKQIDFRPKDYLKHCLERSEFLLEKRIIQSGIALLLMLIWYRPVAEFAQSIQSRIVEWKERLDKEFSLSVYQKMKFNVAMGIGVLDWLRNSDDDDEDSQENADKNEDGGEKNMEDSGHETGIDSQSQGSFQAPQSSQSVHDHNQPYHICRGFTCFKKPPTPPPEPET

inhibition, inactive:
CSC1=NCCCN1C(=O)c1c(-c2ccccc2Cl)noc1C 10.2%
O=C(O)C1CCCC[C@H]1C(=O)Nc1ncc([N+](=O)[O-])s1 (stereo partly specified) 3.81%
COc1ccc(CCNC(=S)Nc2ccc(C(C)C)cc2)cc1 13.7%
CC(/C=C1\SC(=S)N(CC(=O)O)C1=O)=C\c1ccccc1 19.5%
CC(=C\c1ccccc1)/C=C1/SC(=S)N(CCC(=O)O)C1=O 0.31%
Cc1ccc(-c2n[nH]c(=S)n2C)cc1 14.5%
Cc1ccc(S(=O)(=O)c2c(C)nn(-c3ccccc3)c2OC(=O)c2ccc(Br)o2)cc1 6.66%
O=C(Nc1nc2ccccc2n1Cc1ccccc1)c1ccco1 -0.22%
CCCCC/C(=N\NC(=O)CCC(=O)NCc1ccccc1)c1ccccc1 -0.61%
CCC/C(=N\NC(=O)CCC(=O)NCc1ccccc1)c1ccccc1 8.82%
Cc1ccc(-c2nc(CSCC(=O)NCCCN3CCOCC3)c(C)o2)cc1 26.4%
CN(C)c1ccc(C2OC(=O)C3(CCCC3)C(=O)C2(C)C)cc1 (stereo unspecified) 1.45%
COc1cc(C(=O)OCCCN2CCOCC2)ccc1O 30.9%
COc1cc(C(=O)OCCN2CCOCC2)ccc1O 25.1%
COCCOc1ccc(C(F)(F)F)cc1NC(=O)c1ccc(C(F)(F)F)cc1 2.65%
C=C(c1ccc(O)cc1)c1ccc(O)cc1 12.5%
Oc1ccc(Oc2ccc(Oc3ccc(O)cc3)cc2)cc1 11.2%
COc1ccc2[nH]c(C(=O)NCCc3ccccc3)cc2c1 6.64%
O=C(CCSc1ccccc1)N1CCN(c2ccccc2)CC1 8.73%
O=C(CCCOc1ccccc1)N1CCN(c2ccc(F)cc2)CC1 0.74%
CCOC(=O)N1CCN(c2ccc([N+](=O)[O-])cc2)CC1 5.56%
O=C(CCSc1ccc(Cl)cc1)N1CCOCC1 23.4%
Cc1ccc(OCCC(=O)OCC(=O)N2CCN(S(=O)(=O)c3ccc(Cl)cc3)CC2)cc1 30.2%
Cc1ccc(OCCC(=O)OCC(=O)N2CCN(S(=O)(=O)c3ccc(C)cc3)CC2)cc1 10.3%
CCOC(=O)N1CCN(c2ccc(Cl)cc2)CC1 24.6%
O=C(CCCOc1ccccc1)N1CCN(c2ccccc2)CC1 -0.15%
COc1ccc(OC)c(CCNC(=O)c2ccc3c(c2)N(Cc2ccccc2)CCS3)c1 -0.13%
O=C(CNC(=O)c1cccc(F)c1)OCC(=O)N1CCCc2ccccc21 7.9%
Cc1ccc(NS(=O)(=O)c2ccc(CCC(=O)NCCCOC(C)C)cc2)cc1 5.53%
COc1ccc(S(=O)(=O)c2nnn(-c3cccc(OC)c3)c2N)cc1 22.2%
O=[N+]([O-])c1ccc(-n2cccc2/C=N/Nc2nc(N3CCCCC3)nc(N3CCCCC3)n2)cc1 9.66%
O=C(CNC(=O)c1ccccc1F)OCC(=O)N1CCCCC1 7.93%
Cc1cc(C)c(S(=O)(=O)c2ccccc2C)c(N(C)C)n1 21.5%
COc1cc(/C=C2\SC(=S)N(CCC(=O)Nc3ccc(O)cc3)C2=O)cc(OC)c1OC 5.27%
O=C(Nc1ccc2c(c1)OCO2)c1ccc(NC2CC2)c([N+](=O)[O-])c1 12.5%
CCn1c(-c2nn(-c3ccccc3)ccc2=O)n[nH]c1=S 9.69%
COc1ccc(NS(=O)(=O)c2cccc(C(=O)NCC(c3ccccc3OC)N3CCCC3)c2)cc1 (stereo unspecified) 5.32%
COc1ccc(OCC(=O)N2CCN(c3cccc(C(F)(F)F)c3)CC2)cc1 17%
O=C(C1CC1)N1CCN(c2ccc(F)cc2)CC1 2.25%
COc1cc(OC)cc(C(=O)NCC(=O)N2CCCCC2)c1 4.74%
O=C(COc1cccc(C(F)(F)F)c1)N1CCN(c2ccccc2O)CC1 22.7%
COc1ccc(N2CCN(C(=O)COC(=O)CCOc3ccc(C)cc3)CC2)cc1 10.6%
Cc1ccc(OCCCC(=O)N2CCOCC2)cc1 0.37%
COc1ccc(C(=O)NCC(=O)N2CCN(c3ccc(Cl)cc3)CC2)cc1 10.9%
O=C(C1CC1)N1CCN(c2ccc([N+](=O)[O-])cc2)CC1 12.1%
c1ccc(Nc2nc(-c3ccccc3)ns2)cc1 -2.89%
CSc1nnc2c(n1)OC(c1cccn1C)N(C(C)=O)c1ccccc1-2 (stereo unspecified) 15.3%
Cn1cnc(S(=O)(=O)NCc2ccccc2)c1 6.21%
Cc1ccc(C(=O)Nc2ccc(S(=O)(=O)N3CCOCC3)cc2)cc1C 0.36%
O=C(CNC(=O)c1ccc(Br)cc1)OCC(=O)c1ccccc1 11.9%
Cc1ccc(C(=O)NCC(=O)N2CCN(c3ncccn3)CC2)s1 -1.43%
O=C(NCc1ccco1)C(c1ccncc1)N(C(=O)Cc1cccs1)c1ccccc1 (stereo unspecified) 7.67%
Cc1cccc(Nc2ncc3c(n2)CC(C)CC3=O)c1 (stereo unspecified) 7.64%
CCOc1ccccc1NC(=S)N1CCN(c2ccc(OC)cc2)CC1 7.58%
CCOc1ccccc1NC(=S)N1CCN(c2ccccc2)CC1 3.57%
CN(Cc1ccco1)S(=O)(=O)c1ccc(CN2C(=O)c3cccnc3C2=O)s1 16.5%
COc1ccc(N2CCC(CNC(=O)Nc3ccc(Cl)cc3)C2)cc1 (stereo unspecified) 21.5%
COc1ccc(N2CCC(CNC(=S)Nc3cccc(OC)c3)C2)cc1 (stereo unspecified) 19.4%
COc1ccc(N2CCC(CNC(=O)Nc3ccc(C)c(C)c3)C2)cc1 (stereo unspecified) 9.39%
CCOc1ccc(NC(=O)NCC2CCN(c3ccc(OC)cc3)C2)cc1 (stereo unspecified) 22.4%
CC(C)CN(C(=O)COC(=O)C1CC1)c1c(N)n(Cc2ccccc2)c(=O)[nH]c1=O 17.3%
Cc1c(Cl)cccc1NC(=O)CN1CCC(NC(=O)C2CCCCC2)CC1 8.83%
COc1ccc(OCC(=O)Nc2cccc(OC)c2)cc1 2.29%
CC(=Nc1ccccc1)Nc1ccccc1 9.53%
NC(=Nc1ccccc1)Nc1ccccc1 15.7%
COc1cccc(NC(=O)CCC(=O)Nc2cccc(OC)c2)c1 11.8%
NC(=O)C[n+]1cccc(/C=N/O)c1 2.56%
c1ccc(-c2nn3c(Cn4cnc5ccccc54)nnc3s2)cc1 -0.363%
COc1cc(/C=C2\SC(=S)N(C(C(=O)O)c3ccccc3)C2=O)cc(OC)c1OC (stereo unspecified) 27.9%
COc1cccc(/C=C2\SC(=S)N(C(Cc3ccccc3)C(=O)O)C2=O)c1 (stereo unspecified) 33.3%
COc1ccc(/C=C2\SC(=S)N(C(Cc3ccccc3)C(=O)O)C2=O)cc1 (stereo unspecified) -3.2%
CCOc1ccc(/C=C2\SC(=S)N(C(C(=O)O)c3ccccc3)C2=O)cc1OC (stereo unspecified) 23.8%
O=C(O)C(c1ccccc1)N1C(=O)/C(=C/c2cccs2)SC1=S (stereo unspecified) 19.8%
CCOc1ccc(/C=C2/SC(=S)N(C(C(=O)O)c3ccccc3)C2=O)cc1OCC (stereo unspecified) 19%
Cc1ccc(NS(=O)(=O)c2cc(C(=O)N(C)C)ccc2C)cc1C 7.8%
CC(=O)Nc1ccc(NC(=O)CCOc2ccccc2C)cc1 9.91%
O=C(NCCc1nnc2ccc(N3CCCCCC3)nn12)c1ccccc1F 10%
COc1ccc(C(=O)NCC(C)(C)CNC(=O)c2ccc(OC)cc2)cc1 11.7%
CCN(CC)c1ccc(CN(C(=O)c2ccco2)C2CCS(=O)(=O)C2)cc1 (stereo unspecified) 21.8%
COC(=O)C1=C(C(=O)OC)[C@@H]2N(C)c3ccc(OC)cc3[C@@]23C[C@@H](C(=O)OC)N(S(=O)(=O)c2ccc([N+](=O)[O-])cc2)C3=N1 1.76%
CCOC(=O)C1=NN(c2ccc(C)cc2)CC1C(=O)OC (stereo unspecified) 7.97%
CCOc1cc(C(=O)N[C@@H](C)C(=O)N2CCC3(CC2)NCCc2[nH]cnc23)cc(OCC)c1OCC 4.98%
S=C(NCCN1CCOCC1)N/N=C/c1ccccc1 2.2%
COc1ccc(CNC(=S)N/N=C/c2ccc(OC)c(OC)c2)cc1 4.58%
CCOc1ccc(CNC(=S)N/N=C/c2ccc(OC)c(OC)c2)cc1 9.25%
COc1cc(/C=N/NC(=S)NCCN2CCOCC2)cc(OC)c1OC 12.4%
Oc1cccc(/C=N/NC(=S)NCCN2CCOCC2)c1O 50.5%
COCCCNC(=S)N/N=C/c1ccccc1O 12.5%
COc1cc(/C=N/NC(=S)NCCN2CCOCC2)cc(OC)c1O 30.1%
COCCCNC(=S)N/N=C/c1ccc(O)cc1 46.2%
CC(=O)c1cccc(NC(=S)NC(=O)c2ccccc2Br)c1 4.36%
COCCn1c(-c2ccc(Br)cc2)csc1=Nc1cccnc1 8.06%
O=C(CN1CCN(C(=O)c2ccco2)CC1)Nc1ccc(Cl)c(S(=O)(=O)N2CCOCC2)c1 0.58%
O=C(Nn1cnnc1)C(Sc1ccccc1)c1ccccc1 (stereo unspecified) 1.32%
O=C(NCCF)[C@H]1C[C@@H]1[C@H](NP(=O)(c1ccccc1)c1ccccc1)c1ccccc1 3.51%
COc1ccc2oc(C(=O)OCC(=O)Nc3ccc(N4CCOCC4)cc3)c(C)c2c1 14%
